For some of these results: Entries with a potency or affinity are not part of this list.

Experimental findings from ChEMBL document CHEMBL3988442, “University of Dundee, Small-Polar-MMV Screening Library” (2021) are described below.

Set-up in all cases: scale not given: direction of the effect not stated beside the values
Assay [1] concerns the target Protein translocase subunit SecA (Escherichia coli (strain K12)) (UniProt P10408). As to the kind of experiment: Assay to Identify E. coli SecA ATPase Inhibitors. To be noted: 30 µM. The assay is classed as functional.
For assay [2], the target named is T1, Ubiquitin-activating enzyme e1, putative (Leishmania donovani (strain BPK282A1)) (UniProt E9BSI1).
T1 sequence (whole entry): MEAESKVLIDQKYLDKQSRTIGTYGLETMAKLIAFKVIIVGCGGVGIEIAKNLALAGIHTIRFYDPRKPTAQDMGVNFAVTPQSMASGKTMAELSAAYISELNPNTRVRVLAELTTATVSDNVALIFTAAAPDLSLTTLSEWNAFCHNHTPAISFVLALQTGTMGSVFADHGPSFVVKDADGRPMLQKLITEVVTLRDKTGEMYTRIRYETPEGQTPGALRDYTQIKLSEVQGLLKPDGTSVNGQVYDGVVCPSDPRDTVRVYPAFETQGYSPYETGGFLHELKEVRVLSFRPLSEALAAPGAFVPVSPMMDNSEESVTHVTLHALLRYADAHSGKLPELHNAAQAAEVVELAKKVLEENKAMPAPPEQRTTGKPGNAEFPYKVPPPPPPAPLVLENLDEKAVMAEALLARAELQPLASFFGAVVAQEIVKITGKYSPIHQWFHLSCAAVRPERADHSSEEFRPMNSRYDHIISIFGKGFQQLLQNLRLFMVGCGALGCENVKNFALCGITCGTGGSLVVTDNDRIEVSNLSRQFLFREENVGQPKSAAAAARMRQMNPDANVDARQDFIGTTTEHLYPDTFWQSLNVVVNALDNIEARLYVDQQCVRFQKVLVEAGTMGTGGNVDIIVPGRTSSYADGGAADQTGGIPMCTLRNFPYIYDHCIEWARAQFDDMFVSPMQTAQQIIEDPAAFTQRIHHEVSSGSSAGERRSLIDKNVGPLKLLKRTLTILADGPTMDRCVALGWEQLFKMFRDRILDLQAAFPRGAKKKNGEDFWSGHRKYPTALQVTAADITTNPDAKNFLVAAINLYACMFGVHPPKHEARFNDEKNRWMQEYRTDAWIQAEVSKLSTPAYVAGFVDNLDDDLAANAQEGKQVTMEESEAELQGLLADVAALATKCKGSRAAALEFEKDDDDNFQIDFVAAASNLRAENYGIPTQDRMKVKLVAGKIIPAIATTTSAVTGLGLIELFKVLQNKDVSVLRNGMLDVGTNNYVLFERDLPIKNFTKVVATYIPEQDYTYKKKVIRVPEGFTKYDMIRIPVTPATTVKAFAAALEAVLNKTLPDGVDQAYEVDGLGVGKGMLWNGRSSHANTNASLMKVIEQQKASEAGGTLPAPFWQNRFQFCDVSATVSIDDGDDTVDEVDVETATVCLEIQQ
As to the kind of experiment: Leishmania donovani Ubiquitin Activating Enzyme (LdE1). To be noted: 30 µM. The class given is functional.

The target of assay [3] is AMP-activated protein kinase, AMPK (Homo sapiens) (UniProt P54646+O43741+P54619+Q9UGJ0+Q9Y478+Q13131+Q9UGI9). As to the kind of experiment: AMP-dependent Kinase enzyme assay. An in vitro enzyme assay that detects ADP turnover that is directly proportional to AMPK activity. This uses naive AMPK that is activated during the assay with MK-8722. The class given is functional. To be noted: 30 µM.

Assay [4] deals with Sialic acid-binding Ig-like lectin 9 (Homo sapiens) (UniProt Q9Y336). As to the kind of experiment: Hs-Siglec9 ALPHAscreen SOP 20170721. To be noted: 10 µM. A general note: In Alpha technology, singlet oxygen from a donor bead excites a nearby acceptor bead.
Sequence of Sialic acid-binding Ig-like lectin 9 (Homo sapiens) (Q9Y336 whole entry): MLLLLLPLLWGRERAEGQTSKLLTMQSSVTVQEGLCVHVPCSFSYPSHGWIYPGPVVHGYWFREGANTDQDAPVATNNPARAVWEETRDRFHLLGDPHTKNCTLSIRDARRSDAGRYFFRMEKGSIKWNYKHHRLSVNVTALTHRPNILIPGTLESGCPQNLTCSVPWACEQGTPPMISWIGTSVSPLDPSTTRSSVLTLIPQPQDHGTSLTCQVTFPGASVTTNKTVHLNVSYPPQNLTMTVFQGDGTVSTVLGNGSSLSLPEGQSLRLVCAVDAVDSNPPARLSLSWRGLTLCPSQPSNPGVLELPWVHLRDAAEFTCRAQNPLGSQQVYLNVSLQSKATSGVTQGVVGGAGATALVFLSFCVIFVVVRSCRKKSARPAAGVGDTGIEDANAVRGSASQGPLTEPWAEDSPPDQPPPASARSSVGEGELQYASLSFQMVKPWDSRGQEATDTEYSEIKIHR
The subject of assay [5] is Trypanosoma cruzi. As to the kind of experiment: Trypanosoma cruzi phosphomannomutase and mannose-1-phosphate guanylyltransferase assay. As to conditions: 10 µM. The assay is classed as functional.
The target of assay [6] is T2, Arginase-2, mitochondrial (Homo sapiens) (UniProt P78540).
T2 sequence (whole entry): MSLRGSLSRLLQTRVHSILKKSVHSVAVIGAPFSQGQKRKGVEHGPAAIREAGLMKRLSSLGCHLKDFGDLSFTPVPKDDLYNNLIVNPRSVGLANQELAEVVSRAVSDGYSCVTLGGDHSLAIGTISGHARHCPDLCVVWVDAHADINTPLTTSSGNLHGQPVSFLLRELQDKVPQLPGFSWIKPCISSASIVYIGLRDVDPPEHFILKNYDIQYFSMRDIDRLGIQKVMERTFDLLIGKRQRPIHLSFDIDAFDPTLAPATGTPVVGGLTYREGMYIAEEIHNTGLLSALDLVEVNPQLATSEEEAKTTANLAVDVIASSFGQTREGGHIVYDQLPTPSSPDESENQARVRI
As to the kind of experiment: in vitro enzyme assay to detect the production of urea directly proportional to the activity of Arginase II. Further: in the data most compounds retested in dose-response had high values. As to conditions: 33.3 µM. The assay is classed as functional.

Assay [7] addresses T3, Proteasome subunit beta (Trypanosoma cruzi) (UniProt O96673).
T3 sequence (whole entry): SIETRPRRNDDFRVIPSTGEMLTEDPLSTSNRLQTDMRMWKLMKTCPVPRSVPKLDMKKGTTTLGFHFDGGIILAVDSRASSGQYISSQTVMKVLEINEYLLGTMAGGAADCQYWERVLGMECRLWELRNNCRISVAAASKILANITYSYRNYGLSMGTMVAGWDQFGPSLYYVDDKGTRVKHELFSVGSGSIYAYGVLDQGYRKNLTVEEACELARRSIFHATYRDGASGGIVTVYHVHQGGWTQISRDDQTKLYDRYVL
As to the kind of experiment: Trypanosoma cruzi proteasome chymotrypsin-like activity (TcProtChymo) assay. Further: in the data most compounds retested in dose-response had high values. The assay is classed as functional. As to conditions: 9.37 µM.

The species named for assay [8] is Homo sapiens. As to the kind of experiment: To identify inhibition of the IFN signalling (Jak-Stat) pathway via expression of an eGFP reporter gene under the control of an IFN-stimulated response element (ISRE) containing MxA promoter. The class given is functional. To be noted: 30 µM. Background: A reporter such as luciferase makes a cellular process visible.
Assay [9] addresses T4, Tyrosyl-tRNA synthetase, putative (Trypanosoma cruzi (strain CL Brener)) (UniProt Q4DSP6).
T4 sequence (whole entry): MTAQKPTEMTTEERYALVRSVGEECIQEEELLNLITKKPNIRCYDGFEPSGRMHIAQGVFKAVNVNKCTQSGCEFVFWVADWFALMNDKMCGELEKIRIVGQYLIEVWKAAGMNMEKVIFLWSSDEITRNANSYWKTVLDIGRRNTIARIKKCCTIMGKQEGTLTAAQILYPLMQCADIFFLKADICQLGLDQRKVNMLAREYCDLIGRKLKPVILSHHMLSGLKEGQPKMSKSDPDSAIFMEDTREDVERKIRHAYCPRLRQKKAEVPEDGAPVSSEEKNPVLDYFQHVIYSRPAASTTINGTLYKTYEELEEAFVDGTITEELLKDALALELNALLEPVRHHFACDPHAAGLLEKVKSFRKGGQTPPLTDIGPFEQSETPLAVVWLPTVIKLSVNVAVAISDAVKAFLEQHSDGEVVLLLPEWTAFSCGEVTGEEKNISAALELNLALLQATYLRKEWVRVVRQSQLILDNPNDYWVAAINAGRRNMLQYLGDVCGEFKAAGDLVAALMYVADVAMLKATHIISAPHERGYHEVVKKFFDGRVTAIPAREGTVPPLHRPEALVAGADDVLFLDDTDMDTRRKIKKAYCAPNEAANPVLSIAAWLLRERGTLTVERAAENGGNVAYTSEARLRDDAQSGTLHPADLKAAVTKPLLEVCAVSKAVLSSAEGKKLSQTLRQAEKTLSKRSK
As to the kind of experiment: Trypanosoma cruzi tyrosyl tRNA synthetase (TcYRS) _High Tyrosine SOP. Further: in the data most compounds retested in dose-response had high values. As to conditions: 30 µM. The assay is classed as functional.

For assay [10], the target named is T4, Tyrosyl-tRNA synthetase, putative (Trypanosoma cruzi (strain CL Brener)). As to the kind of experiment: Trypanosoma cruzi tyrosyl tRNA synthetase (TcYRS) SOP. To be noted: 30 µM. The class given is functional.
Assay [11] addresses Chromo domain-containing protein 1 (Saccharomyces cerevisiae (strain ATCC 204508 / S288c) (Baker's yeast)) (UniProt P32657). As to the kind of experiment: ScCHD-1 Enzyme Inhibition Assay. Further: in the data most compounds retested in dose-response had high values. The class given is functional. To be noted: 30 µM.

Sequence of Protein translocase subunit SecA (Escherichia coli (strain K12)) (P10408 whole entry): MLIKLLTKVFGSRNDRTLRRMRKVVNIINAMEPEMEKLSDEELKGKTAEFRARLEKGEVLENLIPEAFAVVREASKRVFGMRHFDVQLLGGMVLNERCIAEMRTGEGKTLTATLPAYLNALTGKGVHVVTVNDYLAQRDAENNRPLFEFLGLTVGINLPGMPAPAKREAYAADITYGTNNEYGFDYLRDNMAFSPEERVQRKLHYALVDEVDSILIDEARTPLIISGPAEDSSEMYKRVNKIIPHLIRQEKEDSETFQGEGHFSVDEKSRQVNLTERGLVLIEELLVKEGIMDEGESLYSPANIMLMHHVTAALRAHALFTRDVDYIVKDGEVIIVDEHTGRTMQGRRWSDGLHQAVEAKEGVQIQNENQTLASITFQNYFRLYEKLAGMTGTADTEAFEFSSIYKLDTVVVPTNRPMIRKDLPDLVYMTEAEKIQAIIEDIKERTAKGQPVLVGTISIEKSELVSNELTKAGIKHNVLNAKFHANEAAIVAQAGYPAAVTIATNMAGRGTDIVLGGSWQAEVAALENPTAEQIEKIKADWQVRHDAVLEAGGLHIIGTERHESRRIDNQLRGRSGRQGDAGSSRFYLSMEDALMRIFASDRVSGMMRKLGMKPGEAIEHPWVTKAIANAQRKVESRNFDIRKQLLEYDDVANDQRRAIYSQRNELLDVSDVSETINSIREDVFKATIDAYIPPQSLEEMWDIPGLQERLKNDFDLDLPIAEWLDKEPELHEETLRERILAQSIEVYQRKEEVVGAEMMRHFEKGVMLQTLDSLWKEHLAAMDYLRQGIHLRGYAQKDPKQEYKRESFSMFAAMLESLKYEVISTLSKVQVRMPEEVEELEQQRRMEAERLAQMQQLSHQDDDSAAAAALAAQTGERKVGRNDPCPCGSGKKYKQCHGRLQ
Sequence of Chromo domain-containing protein 1 (Saccharomyces cerevisiae (strain ATCC 204508 / S288c) (Baker's yeast)) (P32657 whole entry, the tested form may be a part): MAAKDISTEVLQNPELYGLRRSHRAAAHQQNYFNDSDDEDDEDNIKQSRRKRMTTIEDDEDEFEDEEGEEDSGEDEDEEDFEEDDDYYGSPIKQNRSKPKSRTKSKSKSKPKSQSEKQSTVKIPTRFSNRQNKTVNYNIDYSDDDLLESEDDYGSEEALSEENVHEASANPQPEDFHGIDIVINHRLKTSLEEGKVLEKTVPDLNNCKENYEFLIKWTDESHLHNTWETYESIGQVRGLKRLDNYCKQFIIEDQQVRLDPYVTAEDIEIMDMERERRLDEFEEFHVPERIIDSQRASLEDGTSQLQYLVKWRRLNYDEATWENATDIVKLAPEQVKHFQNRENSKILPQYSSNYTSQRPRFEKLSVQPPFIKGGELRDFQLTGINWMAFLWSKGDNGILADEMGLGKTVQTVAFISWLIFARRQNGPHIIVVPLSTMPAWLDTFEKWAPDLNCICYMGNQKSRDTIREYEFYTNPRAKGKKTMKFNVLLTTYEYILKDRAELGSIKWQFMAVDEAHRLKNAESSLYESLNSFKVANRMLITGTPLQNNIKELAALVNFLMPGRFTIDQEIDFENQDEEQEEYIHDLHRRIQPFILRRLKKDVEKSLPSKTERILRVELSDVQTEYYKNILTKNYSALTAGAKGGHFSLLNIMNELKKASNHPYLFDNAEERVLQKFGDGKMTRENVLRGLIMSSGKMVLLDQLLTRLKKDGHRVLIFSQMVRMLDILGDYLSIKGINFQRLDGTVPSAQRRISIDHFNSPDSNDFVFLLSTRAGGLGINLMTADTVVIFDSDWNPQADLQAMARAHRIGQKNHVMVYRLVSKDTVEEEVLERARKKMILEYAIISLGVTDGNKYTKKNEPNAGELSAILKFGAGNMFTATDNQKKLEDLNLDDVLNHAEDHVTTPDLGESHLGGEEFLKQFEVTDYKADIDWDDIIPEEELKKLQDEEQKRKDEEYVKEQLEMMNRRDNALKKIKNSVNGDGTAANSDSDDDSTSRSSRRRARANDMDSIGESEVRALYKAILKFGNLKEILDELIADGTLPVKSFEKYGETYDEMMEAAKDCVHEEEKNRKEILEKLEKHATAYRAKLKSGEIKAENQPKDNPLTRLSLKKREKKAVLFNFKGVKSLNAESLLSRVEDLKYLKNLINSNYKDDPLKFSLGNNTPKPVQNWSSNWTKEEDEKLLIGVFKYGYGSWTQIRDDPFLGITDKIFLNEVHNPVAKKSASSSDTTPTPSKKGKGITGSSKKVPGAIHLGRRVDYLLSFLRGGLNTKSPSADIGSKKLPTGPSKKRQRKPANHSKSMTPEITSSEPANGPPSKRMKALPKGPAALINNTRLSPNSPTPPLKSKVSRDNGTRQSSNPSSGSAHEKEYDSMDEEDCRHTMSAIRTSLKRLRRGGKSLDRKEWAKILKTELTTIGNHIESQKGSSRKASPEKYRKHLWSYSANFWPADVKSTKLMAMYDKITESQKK

For `N#Cc1ccccc1OCCN1CCCC1Cn1cccn1` (stereo not drawn), the Percent Effect in assay [1] was -0.713%; in [2], -5.41%; in [3], -5.48%; in assay [4] it was 8.98%; in [5], 5.75%; in assay [6], -3.61%. The Percent Effect in assay [7] is -5.22%; in assay [8], -12.9%; in assay [9], 2.46%; in [10] it was 11.1%; in assay [11], -5.36%.
As to `O=C(COc1coc(CN2CCCCC2)cc1=O)Nc1ccc(Cl)cc1`, the Percent Effect in assay [1] is -3.05%; in assay [2] it was 1.33%; in assay [3], 4.41%; in assay [4], 7%; in assay [5] it was -0.982%; in assay [6] it was -7.92%. The Percent Effect in assay [7] is 6.1%; in assay [8], -11.6%; in assay [9], 6.35%; in assay [10], 10.3%; in [11], 0.832%.
In the case of `CN1CC(=O)N(c2ccsc2)CC12CCN(S(C)(=O)=O)C2` (stereo not drawn), the Percent Effect was -4.15% in [1]; 0% in [2]; -4.23% in [3]; -4.81% in [4]; 6.84% in assay [5]; -2.5% in [6]. Besides, the Percent Effect in assay [7] is 20%; in assay [8], -12.5%; in [9], 3.96%; in assay [10], 11%; in assay [11], -0.42%.
Take `COCCN1C[C@H]2[C@@H](C1)N(Cc1ccc(C)o1)CC[C@H]2OC`: the Percent Effect in [1] is -2.85%; in assay [2], -30.1%; in assay [3], -5.66%; in assay [4] it was 7.25%; in [5], 6.94%; in assay [6], -3.19%. Moreover, the Percent Effect was 14.3% in [7]; 0.524% in [8]; 8.33% in assay [9]; 6.17% in assay [10]; -11.5% in assay [11].
Regarding `COc1ccc(CNCCc2cc(F)cc3c2OCOC3)cc1O`, the Percent Effect in [1] was -5.67%; in assay [2], 4.17%; in assay [3], -9.01%; in assay [4], 0.774%; in assay [5], -2.62%; in [6] it was -0.883%. In addition, the Percent Effect in assay [7] was 4.74%; in assay [8], 2.67%; in assay [9], 3.16%; in assay [10] it was 5.13%; in assay [11], -2.11%.
Regarding `CCc1nnsc1C(=O)N1CCCN(Cc2cnn(C)c2)CC1`, the Percent Effect in assay [1] is -0.656%; in assay [2], -2.6%; in [3], -0.0421%; in assay [4] it was -5.43%; in assay [5], 7.74%; in assay [6] it was -0.21%. Besides, the Percent Effect in assay [7] was -1.05%; in assay [8], -10.1%; in assay [9], 0.952%; in assay [10], 2.35%; in assay [11], -0.342%.
Consider `COc1cc(C(C)=O)ccc1OCC(=O)N(C)Cc1cnn(C)c1`, for which the Percent Effect in assay [1] was -4.48%; in [2] it was 21.1%; in assay [3], -7.57%; in [4], 7.64%; in assay [5] it was 4.76%; in [6], 1.44%. For the same molecule, the Percent Effect in [7] was 6.18%; in [8], 6.99%; in [9], 6.4%; in assay [10], 25.9%; in [11], -10.6%.
As for `CCN(CC)C(CNC(=O)c1ccc(S(C)(=O)=O)cc1)c1ccco1` (stereo not drawn), the Percent Effect in assay [1] was -2.81%; in [2], 2.7%; in assay [3] it was 6.63%; in assay [4], -6.01%; in [5], 3.91%; in [6], -2.5%. Further, the Percent Effect in [7] turned out to be 14.8%; in [8], 8.16%; in assay [9], 8.91%; in [10], 11%; in assay [11], 3.77%.
